The term inhibition denotes the change of the read-out against control, counted positive when it falls.

The campaign covered roughly 220,000 compounds. About 8,200 (3.7%) were called active. The full list was thinned out, with actives kept by preference. Unmarked numbers belong to inactive results.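 The calls were made as follows: active = compounds that reduced the stress-induced luciferase reporter signal by more than about 70% of percent inhibition (limit read from the data); inactive = the rest.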

The text below walks through data of PubChem BioAssay AID2732 (Emory University Molecular Libraries Screening Center, 2010).

A short description of the assay: inhibitors of CHOP promoter induction, primary screen, cell-based, unfolded protein response, luciferase reporter (AID 2732).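 Also: 0% = tunicamycin plus vehicle and 100% = wells without tunicamycin.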 As to conditions: CHO-K1 CHOP-promoter luciferase, tunicamycin-induced, 15-18 h; at 10 µM; stronger effect = higher value. (In general: Reporter assays use an easily measured gene product as a stand-in for the process of interest.)
On to `CCOC(=O)C1=C(c2ccccc2)NC(=S)NC1c1ccc(Cl)cc1` (configuration not stated), for which the inhibition was 18%.

As to `CCCOc1ccccc1C1CC(=O)Nc2cc3c(cc21)OCO3` (configuration not stated), the inhibition is 85.8% (active).

`Cc1cc(C(=O)CCl)c(C)n1CC1COc2ccccc2O1` (configuration not stated): the inhibition was 106% (active).

As for `Nc1nc(NC(=O)/C=C/c2ccc(F)cc2)nn1-c1ccccc1`, the inhibition was 18.8%.

Turning to `Cc1cnc(NC(=O)CSc2nnc(C)s2)s1`, the inhibition is 22.4%.

`Cc1ccc(NC(=O)Nc2cc(-c3ccccc3)nn2C)cc1Cl`: the inhibition was 7.85%.

Consider `Cc1ccc(C(=O)N/C(=C/c2ccc(-c3cccc([N+](=O)[O-])c3)o2)C(=O)NCCCN(C)C)cc1`, for which the inhibition was 8.44%.

Regarding `CCCOc1cc(C)c(S(=O)(=O)n2nnc3ccccc32)cc1C`, the inhibition was -25.8%.

As for `Cc1ccc(NC(=S)N2CCCC(c3ccccc3)=N2)cc1`, the inhibition is 16.8%.

Take `CNc1ncnc2c1ncn2[C@@H]1O[C@H](CO)[C@H](O)C1O` (some centres not stated): the inhibition was 10.8%.

For the compound `CCOC(=O)CN(C)S(=O)(=O)c1ccc(-c2cc(C(=O)OC)sc2C(F)(F)F)cc1`, the inhibition is -2.09%.

For `O=S(=O)(c1ccc2c(c1)OCCO2)N1CCc2ccccc21`, the inhibition is 32.4%.

For `CC1(C)CC(=O)C(N=Nc2c(F)cccc2F)=C(O)C1`, the inhibition was 7.79%.

As for `O=C(Nc1ccc2c(c1)C(=O)OC2)Nc1cccc2ccccc12`, the inhibition is 90.2% (active).

Take `Cc1noc(C)c1C(=O)OCC(=O)N1CCN(S(=O)(=O)c2ccc3ccccc3c2)CC1`: the inhibition was 4.18%.

As to `O=C(COc1ccc([N+](=O)[O-])cc1Cl)Nn1cnnc1`, the inhibition is -0.23%.

On to `NNC(=O)c1ccc(COCC(F)(F)C(F)F)cc1`, for which the inhibition is -2.57%.

On to `COC(=O)c1sc(SC)c(S(=O)(=O)C(C)C)c1N/N=C(\C#N)S(=O)(=O)c1ccccn1`, for which the inhibition was 5.06%.

`CCOC(=O)c1cn(CC)c2cc(F)c(F)cc2c1=O`: the inhibition is -15.5%.

In the case of `Cc1ccc(OC(=O)c2c(C)nn(-c3ccccc3)c2C)cc1`, the inhibition was 5.12%.

Take `COCCCn1c(-c2cccs2)nc2nc3ccccc3nc21`: the inhibition was -15%.

Turning to `Cc1cc(=O)[nH]c(SCC(=O)Nc2ccc(Br)cc2)n1`, the inhibition is 28.6%.

In the case of `COC(=O)CNS(=O)(=O)c1ccc(OC)cc1`, the inhibition is 3.65%.

As for `COC(=O)c1ccc(S(=O)(=O)NCc2ccccc2)n1C`, the inhibition was 15.6%.

In the case of `S=c1[nH]nc(-c2cc(-c3ccccc3)n[nH]2)n1/N=C/c1c2ccccc2cc2ccccc12`, the inhibition is 74% (active).

Turning to `Cc1cc(C)cc(OCc2nnc(SCC(=O)Nc3ccccc3)o2)c1`, the inhibition was 91.5% (active).

For the compound `COc1ccc(NC(=S)NCCNC(C)=O)cc1`, the inhibition is -5.59%.

Turning to `O=S(=O)(c1ccccc1)c1nc(-c2ccccc2F)oc1NCc1cccnc1`, the inhibition was 4.16%.

`Cc1ccccc1Cn1c2ccccc2c2cnn(CC(=O)NCc3ccco3)c(=O)c21`: the inhibition was 90.4% (active).

With `Cc1cc(-n2cnc(-c3cn(C)nc3C)n2)no1`, the inhibition was -11.3%.

For `COc1ccccc1-n1cn[nH]c1=S`, the inhibition is 11.5%.

On to `C=CCn1c(N)c(C(=O)OCC(C)C)c2nc3ccccc3nc21`, for which the inhibition is 18%.

`CCOC(=O)c1nnn2c3ccccc3c(=O)n(C)c12`: the inhibition is 8.91%.

Regarding `Cc1cc(C(F)(F)F)nn1-c1nc(-c2ccco2)cc(C(F)(F)F)n1`, the inhibition was 30.6%.

Take `O=C(N/N=C\c1cc(Br)c(Br)o1)C1COc2ccccc2O1` (configuration not stated): the inhibition is 6.22%.

Turning to `NC(=O)c1c(NC(=O)CSc2nnc(-c3ccco3)n2N)sc2c1CCCC2`, the inhibition is 22.2%.

With `CCC1S/C(=N/N=C/c2ccco2)NC1=O` (configuration not stated), the inhibition was 40.4%.

Consider `O=C(CN1CCN(c2nc(-c3ccccc3)cs2)CC1)NCc1ccc2c(c1)OCO2`, for which the inhibition is 63.6%.

On to `C=CCn1c(SCn2nnc3ccccc3c2=O)nnc1-c1ccc(Cl)cc1`, for which the inhibition was 17.8%.

As to `Cc1ccc(OCC(O)CN2CCN(CC(O)COc3ccc(C)cc3Cl)CC2)c(Cl)c1` (configuration not stated), the inhibition is 93.5% (active).

Regarding `CSc1nc(C)nc2c1c(=O)n(C)c(=O)n2C`, the inhibition was 11.2%.

Take `CC(OC(=O)c1ccc(NS(=O)(=O)c2ccc3[nH]c(=O)[nH]c3c2)cc1)C(=O)Nc1cccc(Cl)c1Cl` (configuration not stated): the inhibition is -9.73%.

Consider `O=[N+]([O-])c1cc([N+](=O)[O-])c2cccnc2c1O`, for which the inhibition was 16.7%.

With `c1ccc(-c2nc(NCc3ccco3)c3ccccc3n2)cc1`, the inhibition is 8.64%.

In the case of `CCCn1c(C)cc(C(=O)COC(=O)c2c(C)nn(-c3ccccc3)c2C)c1C`, the inhibition is 52.2%.

For the compound `CCN(CC)C(=O)Oc1ccc(Br)cc1C(=O)Nc1ccc(F)c(Cl)c1`, the inhibition is -9.25%.

Take `COc1ccc(CCNC(=O)CSc2nc3[nH]ncc3c(=O)n2-c2cccc(C(F)(F)F)c2)cc1OC`: the inhibition was 16.4%.

Take `O=C(c1ccc(F)cc1)C1CCN(Cc2cn[nH]c2-c2ccccc2)CC1`: the inhibition is 15.6%.

As to `Cc1cc(C(=O)NNS(=O)(=O)c2ccccc2C(F)(F)F)nn1C(C)(C)C`, the inhibition was 14.2%.

For the compound `COc1cccc(CNC(=O)Cc2csc(Nc3nc(=S)[nH]c4ccccc34)n2)c1`, the inhibition is 49.7%.

On to `O=C1C=CC(=O)N1c1ccc(N2CCCCC2)cc1`, for which the inhibition was 94% (active).

With `Cc1noc(C)c1COC(=O)COc1ccc(-c2ccccc2)cc1`, the inhibition is 10.1%.

Turning to `O=S(=O)(NC(=S)Nc1ccccc1)c1ccc(F)cc1`, the inhibition is -27.1%.

`CC(=O)N1CCC(N(C(=O)Nc2ccc(Cl)cc2)C(C)C)CC1`: the inhibition was 15.3%.

Regarding `CCOc1ccc2nc(SC(CC)C(=O)Nc3cc(C)on3)sc2c1` (configuration not stated), the inhibition was 27.5%.

For `FC(F)(F)c1ccnc(Oc2ccc(C3=NCCS3)cc2)c1`, the inhibition was 1.85%.

For the compound `O=c1[nH]n(-c2cccc(Cl)c2)c2ncccc12`, the inhibition is 9.34%.

Regarding `Cn1nc(C(F)(F)F)c(C(=O)Nc2cccc(C(F)(F)F)c2)c1SCc1ccc(Cl)cc1`, the inhibition was 80.9% (active).

Consider `C=CCN1CC(C)/C(=N\O)CC1C` (configuration not stated), for which the inhibition is -23.6%.

`CCn1c2ccccc2c2cc(NC(=O)Nc3ccc([N+](=O)[O-])cc3C)ccc21`: the inhibition was 31.1%.

With `Cc1cnc(NC(=O)CSc2c(Cl)cccc2Cl)s1`, the inhibition was 74.4% (active).

As to `COC(=O)C1NN=C(C(=O)c2ccc(Br)cc2)C1c1cccc(Br)c1` (configuration not stated), the inhibition is 75.1% (active).

For the compound `N#CCC(=O)N/N=C/c1cn(Cc2ccc3ccccc3c2)c2ccccc12`, the inhibition is 1.95%.

With `COc1ccccc1OCCC(=O)OCC(=O)NC(=O)NC(C)(C)C`, the inhibition is 44.9%.

Turning to `COC(=O)c1ccc(Oc2nc(NC(C)C)nc(SC)n2)cc1`, the inhibition is 20.5%.

On to `Cc1cc(C)n(CC(C)NCc2c(C(=O)N3CCOCC3)nc3c(C)cccn23)n1` (configuration not stated), for which the inhibition was 11.3%.

For the compound `COc1ccccc1-n1c(-c2cc(-c3ccco3)[nH]n2)n[nH]c1=S`, the inhibition is -7.77%.

Turning to `O=C(COc1ccccc1)NCCc1nc2ccccc2[nH]1`, the inhibition is -0.39%.

Take `CC(/C=C/c1ccco1)=N/NC(=O)C1COc2ccccc2O1` (configuration not stated): the inhibition is 0.12%.

In the case of `O=C(CC(NC(=O)c1ccccc1)c1ccccc1)Nc1ccc(F)c(F)c1` (configuration not stated), the inhibition was 105% (active).

With `Cc1cc(C)cc(NS(=O)(=O)c2ccc(F)cc2)c1`, the inhibition is 10.9%.

Consider `O=C(Cc1cccc2ccccc12)NNC(=O)Nc1ccc(Cl)cc1`, for which the inhibition was 13.2%.

As for `Cc1ccc(OCC(=O)c2cc(C)n(Cc3ccco3)c2C)c([N+](=O)[O-])n1`, the inhibition is 31%.

Consider `CCOC(=O)C1CCN(c2c(Nc3cc(C)cc(C)c3)c(=O)c2=O)CC1`, for which the inhibition is 4.73%.

For `O=C(NCc1ccco1)C1CCCN1S(=O)(=O)c1ccccc1C(F)(F)F` (configuration not stated), the inhibition was 14.3%.

For `CC(=O)Nc1nc(C)c(-c2csc(Nc3ccc(S(N)(=O)=O)cc3)n2)s1`, the inhibition is 18.6%.

Turning to `COc1ccc(-n2c(=S)[nH]c3sc4c(c3c2=O)CCc2ccccc2-4)cc1`, the inhibition was -20.5%.

`CCCCCCNS(=O)(=O)c1ccccc1Br`: the inhibition is 16.4%.

Turning to `COc1cc(/C=C2/C(=O)NN(c3ccc(F)cc3)C2=O)cc([N+](=O)[O-])c1O`, the inhibition is 0.68%.

Take `CC(NC(=O)c1cc(-c2ccccc2)on1)c1ccccc1` (configuration not stated): the inhibition is 58.1%.

Turning to `CCCCOC(=O)c1ccc(N2C(=O)CC(N3CCN(C/C=C/c4ccccc4)CC3)C2=O)cc1` (configuration not stated), the inhibition is 81.1% (active).

In the case of `O=C(CCc1ccccc1)Nc1ncc([N+](=O)[O-])s1`, the inhibition was -9.45%.

`C/C(Cc1ccccc1)=N\NC(=O)CNC(=O)c1ccccc1Cl`: the inhibition is -14.9%.

For the compound `C/C(CC(=O)NC(C)c1ccccc1)=N\NC(N)=S` (configuration not stated), the inhibition was 0.93%.

Regarding `CCOC(=O)c1sc(-c2cccc([N+](=O)[O-])c2)cc1N`, the inhibition was 75.2% (active).

For `Nc1nnnn1/N=C/c1cc([N+](=O)[O-])ccc1O`, the inhibition is 6.19%.

`CCOc1ccc(S(=O)(=O)n2ccnc2)c2ccccc12`: the inhibition was 4.14%.

As for `S=c1[nH]nc(-c2cccnc2)n1/N=C/C(Cl)=C\c1ccccc1`, the inhibition is -39.3%.

As for `CCCCCCn1c(SCC(=O)c2ccccc2)nc2c1c(=O)[nH]c(=O)n2C`, the inhibition was -4.27%.

As to `CC(C)C[C@H](CO)Nc1nc(N(C)c2cccc(Cl)c2)c2ncn(C(C)C)c2n1`, the inhibition is 21.8%.

On to `Cc1ccc2nc(-c3ccc(SCC(=O)Nc4cc(C)on4)nc3)[nH]c2c1`, for which the inhibition is 91.1% (active).

For the compound `CC(=O)Nc1cccc([N+](=O)[O-])c1`, the inhibition is 13.9%.

Consider `NC(=O)C1(N2CCCCC2)CCN(C(=S)Nc2ccc(Cl)cc2)CC1`, for which the inhibition was 8.9%.

As to `Cc1ccc(N2C(=O)CC(N3CCSCC3)C2=O)c(C)c1` (configuration not stated), the inhibition was 19.1%.

With `CCN(CC)S(=O)(=O)c1cc([N+](=O)[O-])ccc1NNC(=O)Nc1ccccc1`, the inhibition is 94.6% (active).

On to `CCOC(=O)c1c(NC(=S)NC(=O)c2ccco2)sc2c1CCCC2`, for which the inhibition was 85% (active).

On to `N#Cc1c(NCCO)ccc([N+](=O)[O-])c1NCCO`, for which the inhibition was 14.8%.
